Measured values reported in PubChem BioAssay AID588347 (National Center for Advancing Translational Sciences (NCATS), 2011).
The list shows a part of the results. Inconclusive results are not listed. The source made the active and inactive calls. Calls follow the shape of the dose curve; as a rule, active = well fitted inhibition curve with a large enough effect; inconclusive = small, poorly fitted or top-dose-only effect, or another doubt; inactive = no such curve, though single readings can be large or run the other way.

Molecular target: Histone acetyltransferase KAT2A (Homo sapiens) (UniProt Q92830)
Assay: qHTS Assay for Inhibitors of GCN5L2: Hit confirmation
Settings: GCN5L2 HAT, ThioGlo1 CoA fluorescence, 20 min
Text: Histone acetyltransferase (HAT) enzymes transfer a […] group from acetyl-coenzyme A to the epsilon-amino group of conserved lysine residues of N-terminal histone tails. Acetylation results in charge neutralization of this positively charged amino acid, decreasing interactions with the […] backbone and making the DNA more accessible for transcription. HATs have been recognized as an emerging drug target for treatment of cancer, diabetes, asthma, chronic obstructive pulmonary disease, cardiac disease, and viral infection. Protein identified with HAT activity include the […] like 2 (GCN5L2, a.ka. Histone acetyltransferase KAT2A) which acetylates histone H3 at Lys9, 14, 18, 13, and to lesser extent histones H4 and H2B. This activates transcription of the gene by modulating chromatin structure and installing the acetyllysine recognition mark for bromodomain-containing coactivator proteins. A quantitative high throughput screen was developed to identify small molecule inhibitors. The assay is based on the principle that it measures formation of reduced CoA with the pro-fluorescent maleimide derivative ThioGlo1 that becomes fluorescent upon reaction with the free thiol of CoA. A large number of artifacts are expected in this primary screen, compounded by the assay format (fluorescent artifacts) and by the high top concentration tested for each substance. […] Yasgar, et al. Compound Management for Quantitative High-Throughput Screening. […] Inglese, et al. Quantitative high-throughput screening: a titration-based approach that efficiently identifies biological activities in large chemical libraries. […]
To each well of a 1,536w plate, 3ul of GCN5L2 (final concentration 20nM, in 50mM HEPES, 0.1mM EDTA (pH 7.5), 0.01% Tween-20 buffer) are added using a Kalypsys dispenser. […] Plates are read immediately on the ViewLux (PerkinElmer) (Ex340nm/Em540nm) for a 0 min read, incubated for 20 min at room temperature, and read again on the ViewLux with the same settings. The initial read was carried out to identify compounds that are potentially fluorescent.

Sequence of Histone acetyltransferase KAT2A (Homo sapiens) (Q92830 whole entry, looked up): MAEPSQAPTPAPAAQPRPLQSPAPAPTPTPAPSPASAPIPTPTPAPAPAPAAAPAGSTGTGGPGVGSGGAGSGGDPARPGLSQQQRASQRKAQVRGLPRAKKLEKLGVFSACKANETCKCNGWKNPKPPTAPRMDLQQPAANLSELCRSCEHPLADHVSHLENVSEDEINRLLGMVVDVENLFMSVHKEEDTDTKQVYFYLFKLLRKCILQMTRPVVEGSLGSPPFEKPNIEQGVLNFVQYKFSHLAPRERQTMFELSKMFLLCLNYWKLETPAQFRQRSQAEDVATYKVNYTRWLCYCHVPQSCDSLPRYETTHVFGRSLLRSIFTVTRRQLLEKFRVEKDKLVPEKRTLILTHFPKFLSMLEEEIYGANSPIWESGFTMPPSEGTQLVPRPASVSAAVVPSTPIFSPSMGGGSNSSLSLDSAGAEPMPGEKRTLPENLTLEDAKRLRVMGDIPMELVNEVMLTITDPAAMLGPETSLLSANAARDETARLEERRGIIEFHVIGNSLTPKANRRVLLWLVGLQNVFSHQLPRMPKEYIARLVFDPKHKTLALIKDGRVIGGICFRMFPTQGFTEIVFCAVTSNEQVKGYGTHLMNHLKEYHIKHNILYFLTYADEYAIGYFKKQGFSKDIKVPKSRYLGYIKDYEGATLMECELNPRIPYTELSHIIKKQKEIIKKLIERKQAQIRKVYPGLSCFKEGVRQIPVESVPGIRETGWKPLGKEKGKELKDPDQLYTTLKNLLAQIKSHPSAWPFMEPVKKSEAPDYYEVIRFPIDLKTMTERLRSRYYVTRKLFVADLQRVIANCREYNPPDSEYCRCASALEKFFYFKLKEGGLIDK

Potency, active:
O=c1[nH]c2ccccc2n2c(-c3ccccc3)nnc12 6.46 µM
CC1=C/C(=N\OS(=O)(=O)c2ccccc2)C=CC1=O 10.2 µM
FC(F)(F)C1CCCN(c2nsc3ccccc23)C1 (stereo not drawn) 2.89 µM
